Bioassay records from PubChem.
Sampled rows, rich in hits. Any-hit rate of the full collection: about 5%.
AHR act: AHR activators, primary screen, cell-based, luminescence, luciferase reporter, human; Aryl hydrocarbon receptor (Homo sapiens), P35869; AHR-responsive luciferase reporter cells; activation, % at 5 µM; 2.5% of 320,000 active; AID 2796, 2010; in the data active = activation above about 47%;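 also: 0% = vehicle wells and 100% = reference agonist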
SENP6 block: SENP6 protease inhibitors, primary screen, biochemical, luminescence, uHTS; inhibition, % at 10 µM; 1.8% of 330,000 active; Recombinant SENP6 catalytic domain, aminoluciferin luminescence; AID 2599, 2010;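 active = inhibition above about 50% at the single tested dose, limit read from the data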;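 also: plate controls were DMSO wells with enzyme for no effect and DMSO wells lacking enzyme for full effect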
SENP8 block-1: SENP8 protease inhibitors, primary screen, biochemical, luminescence | inhibition, % at 10 µM | purified SENP8, Z-RLRGG-aminoluciferin cleavage | Sentrin-specific protease 8 (Homo sapiens), Q96LD8 | 1.2% of 330,000 active | AID 2540, 2010; in the data active = inhibition above about 50%
Target sequence (Q96LD8 whole entry, looked up): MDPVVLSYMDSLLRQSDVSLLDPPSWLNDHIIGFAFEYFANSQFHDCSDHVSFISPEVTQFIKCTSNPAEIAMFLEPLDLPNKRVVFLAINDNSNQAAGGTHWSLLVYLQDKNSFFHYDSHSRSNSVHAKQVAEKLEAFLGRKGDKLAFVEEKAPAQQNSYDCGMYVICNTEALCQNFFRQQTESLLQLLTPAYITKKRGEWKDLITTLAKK
SENP8 block-2: human SENP8 protease inhibitors, primary screen, biochemical, fluorescence, Nedd8 protein substrate, uHTS; recombinant SENP8; 0.64% of 360,000 active; AID 602440, 2012; inhibition, % at 20 µM; in the data active = inhibition mostly above about 40%, no sharp cut-off; inactive = mostly below about 27%
SENP7 inh: SENP7 protease inhibitors, primary screen, biochemical, luminescence, uHTS; Sentrin-specific protease 7 (Homo sapiens), Q9BQF6; recombinant SENP7, Z-RLRGG-aminoluciferin luminescence, 40 min; inhibition, % at 5 µM; 1.5% of 330,000 active; AID 434973, 2010;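 active = inhibition above about 50% at the single test dose, limit read from the data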;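 also: plate controls were DMSO with enzyme for no effect and no enzyme buffer wells for full effect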
EBI2 antag: EBI2 receptor antagonists, beta-arrestin recruitment, primary screen, cell-based, luminescence, 7a,25-OHC stimulation, uHTS | G-protein coupled receptor 183 (Homo sapiens), P32249 | 7a,25-OHC stimulated | inhibition, % at 5 µM | 0.81% of 360,000 active | AID 651636, 2012; in the data active = inhibition above about 38%;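 also: enzyme fragment complementation signal reports receptor beta-arrestin coupling in cells; 0% = agonist plus DMSO wells and 100% = wells without agonist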
SENP8 confirm: SENP8 protease inhibitors, retest, confirmation, biochemical, luminescence, single concentration. inhibition, % at 12.5 µM. 40% of 6,200 active. shares compounds with SENP7 inh. Recombinant SENP8, Z-RLRGG-aminoluciferin luminescence, 60 min;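 active = mean inhibition across replicates above about 50%, limit read from the data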
SENP6 confirm: SENP6 protease inhibitors, confirmation, biochemical, luminescence, single concentration; 58% of 6,200 active; AID 488915, 2010; shares compounds with SENP7 inh; inhibition, % at 12.5 µM; recombinant SENP6, Z-RLRGG-aminoluciferin luminescence
SENP7 confirm: SENP7 protease inhibitors, retest, confirmation, biochemical, luminescence, single concentration; shares compounds with SENP7 inh; recombinant SENP7, Z-RLRGG-aminoluciferin luminescence, 40 min; inhibition, % at 12.5 µM; 69% of 6,200 active
Casp3 select: caspase-3 protease inhibitors, confirmation, selectivity assay for SENP inhibitor project, biochemical, single concentration; shares compounds with SENP7 inh; purified caspase-3, Z-DEVD-aminoluciferin luminescence, 60 min; inhibition, % at 12.5 µM; 60% of 6,200 active; AID 488918, 2010;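 active = mean inhibition above about 50%, limit read from the data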;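 also: plate controls were enzyme with DMSO for no effect and wells without caspase-3 for full effect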
Target sequence (P42574 28-227 limits assumed): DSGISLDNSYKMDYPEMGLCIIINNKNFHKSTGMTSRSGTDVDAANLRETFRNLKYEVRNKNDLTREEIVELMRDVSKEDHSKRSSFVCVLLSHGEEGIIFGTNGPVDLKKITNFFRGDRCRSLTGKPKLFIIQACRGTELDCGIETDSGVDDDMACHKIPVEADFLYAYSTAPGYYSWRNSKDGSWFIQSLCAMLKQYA
Luc interf: counter-screen for SENP inhibitors: luminescence interference. shares compounds with SENP7 inh. Pre-incubated SENP8/Z-RLRGG-aminoluciferin, luciferase luminescence interference. inhibition, % at 12.5 µM. 39% of 6,200 active. AID 488919;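 active = mean inhibition above about 50% when retested at one dose, limit read from the data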;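 also: plate controls were DMSO wells with completed reaction for no effect and substrate without enzyme for full effect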
* = called active by the depositor; . = no result given.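 The calls were made as follows, unless noted: active = mean inhibition above about 50% in the one-dose retest (limit read from the data); inactive = the rest.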

SMILES | AHR act | SENP6 block | SENP8 block-1 | SENP8 block-2 | SENP7 inh | EBI2 antag | SENP8 confirm | SENP6 confirm | SENP7 confirm | Casp3 select | Luc interf
CC(=O)NC(c1cccc(F)c1)c1nc(-c2cnn(C)c2)cs1 (configuration not stated) | . | . | . | 10 | . | -12 | . | . | . | . | .
O=C(Nc1ccc2c(c1)OCO2)c1cccc(Cl)c1 | 49* | 92* | 81* | 10 | 92* | -14 | -6 | 87* | 98* | 90* | 74*
Cc1nnc(SCc2nnc(-c3ccccc3Br)o2)s1 | 8 | -14 | 1 | -57 | 4 | 1 | . | . | . | . | .
CC1=NN(C(N)=S)C(=O)C1N=Nc1ccc(F)cc1 (configuration not stated) | . | 88* | 79* | 18 | 80* | 6 | 32 | 38 | 40 | 54* | 5
Cc1cc(C)n2nc(SCC(=O)NC(=O)c3ccc(OC(F)F)cc3)nc2n1 | 0 | -13 | -3 | 12 | 15 | -4 | . | . | . | . | .
Cc1occc1C(=O)O/N=C(\N)c1ccc(Cl)cc1 | 26 | 53* | 31 | -2 | 61* | 0 | 32 | 33 | 74* | 69* | 58*
CCOc1ccc(NC(=O)c2ccncc2)cc1 | 15 | 60* | -10 | 16 | -3 | -2 | 3 | -2 | 10 | 16 | 6
CC(=O)Nc1ccc(-c2cc(N)n(-c3ccccc3)n2)cc1 | 72* | 55* | 38 | -67 | 58* | -7 | 45 | 44 | 78* | 80* | 62*
CCOC(=O)c1cccnc1NC(=O)c1ccccc1 | 1 | -24 | -17 | 8 | -6 | -9 | . | . | . | . | .
COc1ccc(C(=O)NNC(=S)NC(=O)c2cccs2)cc1 | 5 | -23 | -7 | 13 | -1 | -2 | . | . | . | . | .
O=C(Nc1cccc(F)c1)Nc1ccccn1 | 2 | 58* | 28 | 3 | 47 | -1 | 39 | 34 | 75* | 54* | 24
COc1ccc2c(c1)C1OCCC1C(c1ccco1)N2 (configuration not stated) | 9 | -3 | 56* | -460 | 42 | -5 | 64* | 64* | 91* | 88* | 75*
COc1ccc(/C=C/C(=O)N2CCCc3ccccc32)cc1 | 29 | -1 | -15 | 9 | -4 | 14 | . | . | . | . | .
CCOc1ccc(C(=O)CCC(=O)N(CC)CC(=O)Nc2c(F)cccc2F)cc1 | 5 | -6 | 9 | -20 | -8 | 1 | . | . | . | . | .
Clc1cccc(Cl)c1/C=C/c1nc2ccccc2[nH]1 | 8 | 82* | 89* | -280 | 93* | 13 | 94* | 96* | 101* | 87* | 76*
Cc1cc(C)cc(N2C(N)=NC(N)=NC2c2ccccc2F)c1 (configuration not stated) | 2 | -21 | -3 | 14 | 1 | -9 | . | . | . | . | .
COc1ccc(/C=N/NC(=O)Cc2cccs2)cc1 | 12 | -22 | -14 | 10 | 8 | 15 | . | . | . | . | .
